Reference: PubChem BioAssay (NCI)
This is part of a sample that, as a whole, favours compounds with a hit. Of some 79,000 tested, about 15% had one in any assay. Active and inactive are the calls of the source. No stated cut-off is given here; in the data, active means growth inhibition above about 70%; inactive means the rest.

How the values were obtained:
[1] = NCI Yeast Anticancer Drug Screen. Data for the rad52 strain (AID 147);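 further: 0% = growth of vehicle-treated control cultures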; settings: S. cerevisiae rad52 mutant growth inhibition, stronger effect = higher value
Method in brief: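 Vehicle-treated cultures served as the reference for growth inhibition of compound-exposed yeast bearing a DNA repair mutation.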

[2] = NCI Yeast Anticancer Drug Screen. Data for the wt1 strain (AID 149);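 further: 0% = growth of vehicle-treated wt1 cultures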; settings: S. cerevisiae wt1 strain (SPY 50644) growth inhibition, stronger effect = higher value
Method in brief: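 wt1 strain grown with compound or vehicle; inhibition taken from the growth difference.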

[3] = NCI Yeast Anticancer Drug Screen. Data for the rad50EPP+ strain (AID 151);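 further: 0% = growth of vehicle-treated control cultures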; settings: S. cerevisiae rad50 mutant strain, stronger effect = higher value
Method in brief: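 In this screen, rad50EPP+ yeast were exposed to compounds. Growth inhibition was scored against vehicle-treated controls.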

[4] = NCI Yeast Anticancer Drug Screen. Data for the mgt1 strain (AID 153); settings: S. cerevisiae mgt1 mutant growth inhibition, stronger effect = higher value
Method in brief: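 mgt1 strain exposed; growth vs vehicle control recorded as inhibition.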

[5] = NCI Yeast Anticancer Drug Screen. Data for the rad50 strain (AID 155);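 further: 0% = growth of vehicle-only cultures of the same strain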; settings: S. cerevisiae rad50 strain growth inhibition, stronger effect = higher value
Method in brief: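 DNA repair mutant yeast, compound exposure, growth read-out; inhibition is taken relative to vehicle.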

[6] = NCI Yeast Anticancer Drug Screen. Data for the mec2-1 strain (AID 157); settings: S. cerevisiae mec2-1 strain, stronger effect = higher value
Method in brief: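 Vehicle-treated cultures served as reference for growth inhibition of compound-exposed mec2-1 yeast.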

[7] = NCI Yeast Anticancer Drug Screen. Data for the rad14 strain (AID 159);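 further: 0% = growth of vehicle-treated control cultures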; settings: S. cerevisiae rad14 strain growth inhibition, stronger effect = higher value
Method in brief: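 DNA repair-defective yeast, compound-exposed; % growth inhibition derived by comparison with vehicle-treated controls.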

[8] = NCI Yeast Anticancer Drug Screen. Data for the sgs1 mgt1 strain (AID 161);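 further: 0% = growth of cultures given vehicle only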; settings: S. cerevisiae sgs1 mgt1 strain, stronger effect = higher value
Method in brief: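 Test agents were incubated with a DNA-repair-mutant yeast strain. Growth was then read and compared against vehicle-treated controls.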

[9] = NCI Yeast Anticancer Drug Screen. Data for the CLN2oe strain (AID 163);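 further: 0% = growth of vehicle-only control cultures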; settings: S. cerevisiae CLN2oe strain, stronger effect = higher value
Method in brief: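 Inhibition relative to vehicle-treated yeast is reported. Cells: strain with genetic alteration in cell-cycle control, grown with compound.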

[10] = NCI Yeast Anticancer Drug Screen. Data for the cln2 rad14 strain (AID 165);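 further: 0% = growth equal to vehicle treated cultures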; settings: S. cerevisiae cln2 rad14 strain, stronger effect = higher value
Method in brief: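 Each compound was tested on cln2 rad14 yeast. Inhibition of growth was calculated against vehicle-exposed controls.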

[11] = NCI Yeast Anticancer Drug Screen. Data for the bub3 strain (AID 167); settings: S. cerevisiae bub3 mutant strain, stronger effect = higher value
Method in brief: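 In this screen, a yeast mutant lacking normal mitotic checkpoint function is challenged with compound. Relative growth versus vehicle gives the inhibition value.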

[12] = NCI Yeast Anticancer Drug Screen. Data for the wt2 strain (AID 169);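 further: 0% = growth of vehicle-treated yeast cultures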; settings: S. cerevisiae wt2 strain growth inhibition, stronger effect = higher value
Method in brief: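 Inhibition of yeast growth was determined after compound treatment, normalised to controls receiving only vehicle.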

[13] = NCI Yeast Anticancer Drug Screen. Data for the mlh1 strain (AID 171);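 further: 0% = growth of vehicle-treated control cultures of the same strain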; settings: S. cerevisiae mlh1 strain growth inhibition, stronger effect = higher value
Method in brief: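 Vehicle-normalised growth inhibition of a repair- or checkpoint-altered yeast strain following compound treatment.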

[14] = NCI Yeast Anticancer Drug Screen. Data for the sgs1 strain (AID 173);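 further: 0% = growth of vehicle-only control cultures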; settings: S. cerevisiae sgs1 mutant, stronger effect = higher value
Method in brief: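 Screen format: yeast with repair or checkpoint alterations, compound exposure, growth read relative to vehicle.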

[15] = NCI Yeast Anticancer Drug Screen. Data for the mlh1 rad18 strain (AID 175); settings: S. cerevisiae mlh1 rad18 strain growth inhibition, stronger effect = higher value
Method in brief: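 Vehicle-treated cultures served as the reference for growth inhibition in a yeast strain carrying DNA damage repair alterations exposed to each compound.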

[16] = NCI Yeast Anticancer Drug Screen. Data for the rad18 strain (AID 177); settings: S. cerevisiae rad18 mutant growth inhibition, stronger effect = higher value
Method in brief: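 Test articles were incubated with altered yeast defective in DNA damage repair. Results are given as inhibition of growth versus vehicle.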

[17] = at 5.0 µM (retest, dose inferred, filed as 0.5)
[18] = at 50.0 µM (retest, dose inferred, filed as 5.0)

Measured: growth inhibition

CC(C)/C(Cl)=N\OC(=O)Nc1ccc(F)cc1
inactive: [1]; at 1.2 µM 3% | [1]; at 3.7 µM 6% | [1]; at 11.0 µM 11% | [1]; at 33.0 µM 20% | [2]; at 1.2 µM 2% | [2]; at 3.7 µM -1% | [2]; at 11.0 µM -3% | [2]; at 33.0 µM -5% | [2]; at 100.0 µM -3% | [3]; at 1.2 µM 1% | [3]; at 3.7 µM 11% | [3]; at 11.0 µM 24% | [3]; at 33.0 µM 57% | [4]; at 1.2 µM 3% | [4]; at 3.7 µM 0% | [4]; at 11.0 µM 6% | [5]; at 1.2 µM 5% | [5]; at 3.7 µM 10% | [5]; [17] 24% | [5]; at 11.0 µM 12% | [5]; at 33.0 µM 23% | [5]; [18] 48% | [5]; at 50.0 µM 10.7% | [6]; at 1.2 µM 6% | [6]; at 3.7 µM 10% | [6]; [17] 35% | [6]; at 11.0 µM 13% | [6]; at 33.0 µM 23% | [6]; [18] 63% | [6]; at 50.0 µM 34% | [7]; at 1.2 µM 4% | [7]; at 3.7 µM 8% | [7]; at 11.0 µM 11% | [7]; at 33.0 µM 13% | [7]; at 100.0 µM 69% | [8]; [17] 26% | [9]; at 1.2 µM 12% | [9]; at 3.7 µM 16% | [9]; at 11.0 µM 15% | [9]; at 33.0 µM 14% | [9]; at 100.0 µM 15% | [10]; [17] 27% | [10]; [18] 29% | [10]; at 50.0 µM 38.8% | [11]; at 1.2 µM 13% | [11]; at 3.7 µM 22% | [11]; [17] 52% | [11]; at 11.0 µM 32% | [11]; at 33.0 µM 45% | [12]; at 1.2 µM -1% | [12]; at 3.7 µM -2% | [12]; at 11.0 µM 3% | [13]; at 1.2 µM 1% | [13]; at 3.7 µM 2% | [13]; at 11.0 µM 6% | [13]; at 33.0 µM 62% | [14]; at 1.2 µM -1% | [14]; at 3.7 µM -2% | [14]; at 11.0 µM 13% | [15]; [17] 33% | [15]; [18] 54% | [15]; at 50.0 µM -41.8% | [16]; at 1.2 µM -1% | [16]; at 3.7 µM 0% | [16]; at 11.0 µM 2% | [16]; at 33.0 µM 5% | [16]; at 100.0 µM 56%
active: [1]; at 100.0 µM 78% | [3]; at 100.0 µM 98% | [4]; at 33.0 µM 78% | [4]; at 100.0 µM 99% | [5]; at 100.0 µM 81% | [6]; at 100.0 µM 95% | [8]; [18] 86% | [8]; at 50.0 µM 88.7% | [11]; [18] 83% | [11]; at 50.0 µM 73.8% | [11]; at 100.0 µM 99% | [12]; at 33.0 µM 86% | [12]; at 100.0 µM 99% | [13]; at 100.0 µM 98% | [14]; at 33.0 µM 89% | [14]; at 100.0 µM 99%

c1ccc2c(c1)C(=NCCCN1CCCCCC1)c1cccn1-2
inactive: [1]; at 1.2 µM -3% | [1]; at 3.7 µM -5% | [1]; at 11.0 µM -5% | [1]; at 33.0 µM -6% | [2]; at 1.2 µM -2% | [2]; at 3.7 µM -1% | [2]; at 11.0 µM 2% | [2]; at 33.0 µM -1% | [3]; at 1.2 µM -3% | [3]; at 3.7 µM -4% | [3]; at 11.0 µM -4% | [3]; at 33.0 µM 3% | [3]; at 100.0 µM 63% | [4]; at 1.2 µM -4% | [4]; at 3.7 µM -1% | [4]; at 11.0 µM -1% | [4]; at 33.0 µM 3% | [5]; at 1.2 µM -3% | [5]; at 3.7 µM -8% | [5]; [17] -3% | [5]; at 11.0 µM -9% | [5]; at 33.0 µM -6% | [5]; [18] -6% | [6]; at 1.2 µM -3% | [6]; at 3.7 µM 1% | [6]; [17] 0% | [6]; at 11.0 µM 4% | [6]; at 33.0 µM 0% | [6]; [18] -3% | [6]; at 50.0 µM 68.2% | [7]; at 1.2 µM -15% | [7]; at 3.7 µM -3% | [7]; at 11.0 µM -2% | [7]; at 33.0 µM 4% | [8]; [17] 2% | [8]; [18] -7% | [9]; at 1.2 µM -10% | [9]; at 3.7 µM -15% | [9]; at 11.0 µM -23% | [9]; at 33.0 µM -18% | [10]; [17] -7% | [10]; [18] -5% | [10]; at 50.0 µM 61.4% | [11]; at 1.2 µM 0% | [11]; at 3.7 µM -4% | [11]; [17] 6% | [11]; at 11.0 µM 0% | [11]; at 33.0 µM 10% | [11]; [18] -3% | [12]; at 1.2 µM -2% | [12]; at 3.7 µM -4% | [12]; at 11.0 µM -2% | [12]; at 33.0 µM -3% | [13]; at 1.2 µM -2% | [13]; at 3.7 µM -2% | [13]; at 11.0 µM 0% | [13]; at 33.0 µM 4% | [14]; at 1.2 µM -4% | [14]; at 3.7 µM -2% | [14]; at 11.0 µM -1% | [14]; at 33.0 µM 4% | [15]; [17] -2% | [15]; [18] -2% | [16]; at 1.2 µM -1% | [16]; at 3.7 µM 1% | [16]; at 11.0 µM 4% | [16]; at 33.0 µM 1%
active: [1]; at 100.0 µM 97% | [2]; at 100.0 µM 93% | [4]; at 100.0 µM 97% | [5]; at 50.0 µM 78.2% | [5]; at 100.0 µM 97% | [6]; at 100.0 µM 98% | [7]; at 100.0 µM 98% | [8]; at 50.0 µM 84.5% | [9]; at 100.0 µM 93% | [11]; at 50.0 µM 94.9% | [11]; at 100.0 µM 97% | [12]; at 100.0 µM 96% | [13]; at 100.0 µM 96% | [14]; at 100.0 µM 96% | [15]; at 50.0 µM 89.8% | [16]; at 100.0 µM 98%
